Pf apPOL block = Pf-apPOL DNA polymerase inhibition; Recombinant Pf-apPOL, molecular beacon fluorescence, 1.5 h; inhibition, % at 10 µM; hit rate 0.25% among 210,000
mHTT-CaM PPI inh = inhibitors of human mutant huntingtin-calmodulin interaction | AlphaScreen His-mHTT/GST-CaM binding, luminescence | inhibition, % at 15 µM | hit rate 3.6% among 190,000 | AID 1671202
Of the large screens only hits and unclear results are named; the others gave an inactive call; ! = not active in a repeat. Most compounds without a hit are left out; they make up all but 3.5% or so of the library. No stated cut-off is given here; in the data, active means inhibition above about 50%; inactive means the rest.

O=C(Nc1nc(-c2cccc([N+](=O)[O-])c2)cs1)c1ccccc1Cl	none
COCCN1C(=O)c2ccccc2C(C(=O)N2CCC(C(N)=O)CC2)C1c1ccc(F)cc1 (configuration not stated)	none
N#CC1=C(N)OC2=C(C(=O)CC(c3ccccc3)C2)C1c1cccc(F)c1 (configuration not stated)	none
CC1CCN(C(c2ccc(N(C)C)cc2)c2cc(C(C)(C)C)c(O)c(C(C)(C)C)c2)CC1 (configuration not stated)	mHTT-CaM PPI inh 66
COc1ccc(NC(=O)C2CCCN(C(=O)c3ccc(F)c(F)c3)C2)cc1Cl (configuration not stated)	none
COc1ccc(NC(=O)C[C@H]2C(=O)N(Cc3cccnc3)C[C@@H]2Cc2ccccc2)cc1	none
O=C1N/C(=C\c2cc3c(cc2Cl)OCO3)C(=O)N1Cc1ccc(Br)cc1	none
c1ccc(CN2CCc3nc(Nc4ccc5c(c4)OCCO5)ncc3C2)cc1	none
Cc1ccc(C(C)NC(=O)C2CCCN(c3cnc4nccnc4c3)C2)c(C)c1 (configuration not stated)	none
O=C(Nc1nnc(CCS(=O)(=O)c2ccccc2)o1)C1COc2ccccc2O1 (configuration not stated)	mHTT-CaM PPI inh 65
c1nc(NCCN2CCOCC2)c2sc3nc(N4CCOCC4)c4c(c3c2n1)CCCC4	mHTT-CaM PPI inh 55.0
COc1nccnc1NC1CCN(C(=O)NCc2cccc(F)c2)CC1	none
O=C(Nc1ccc(Oc2ccccc2)cc1)c1ccncc1	none
N#CC1=C(N)OC2=C(C(=O)CCC2)C1c1ccccc1 (configuration not stated)	none
CCN1CCn2cc(C(=O)N3CCN(c4ccccc4)CC3)nc2C1	none
Cc1ccc(Nc2nc(-c3ccc(O)c(O)c3)cs2)nc1	mHTT-CaM PPI inh 79.0
COc1cccc(/C=C2/C(=O)N(c3ccc(Cl)c(Cl)c3)N=C2C)c1OCC#N	none
CNC(=O)c1cc(C)nc2ccc(F)cc12	none
O=C(NCc1cccs1)c1cccnc1N1CCNC(c2ccccc2)C1 (configuration not stated)	none
O=C(O)CN(C1CCCCC1)S(=O)(=O)c1ccc(Br)cc1	Pf apPOL block 68.4
CC(C)(C)c1oc(C(=O)O)cc1CN1CCCCC1	none
Cc1cccn2c(=O)c3cc(C(=O)NCc4ccccc4)c(=N)n(CCc4ccccc4)c3nc12	none
COc1ccc(CNC(=O)c2n[nH]c(=O)c3ccccc23)cc1OC	none
COc1ccc(C2=NN(C(=O)CCC(=O)O)C(c3ccc(Br)cc3)C2)cc1 (configuration not stated)	none
Cc1ccccc1NC(=O)N1CC2CCCN2c2ccccc21 (configuration not stated)	mHTT-CaM PPI inh 61
CCOC(=O)C(=O)NC1CCc2[nH]c3ccc(C)cc3c2C1 (configuration not stated)	none
CCc1c(C)c(C#N)c2nc3ccccc3n2c1NCCCN1CCOCC1	Pf apPOL block 83
Cc1cccc(NC(=O)C(=O)Nc2cccc(C)n2)c1	none
COc1ccc2c(c1)C1(NC(=O)c3ccccc3N1)C(=O)N2 (configuration not stated)	none
Cc1cccc(NC(NC(=O)N(C)C)C(Cl)(Cl)Cl)c1 (configuration not stated)	none
CCCNC(=O)c1cc(C)nc2ccc(F)cc12	mHTT-CaM PPI inh 100.1
COc1ccc(C2=NN(c3nc4ccccc4s3)C(=O)/C2=C\N(C)C)cc1	mHTT-CaM PPI inh 73.0
Cc1nccn1CCNC(=O)COc1ccc(F)cc1	none
COc1ccc(C2CC(=O)C3=C(C2)Nc2ccccc2NC3c2ccc(Cl)s2)cc1OC (configuration not stated)	mHTT-CaM PPI inh 56
COc1ccc(C(=O)N2CCN(C(=O)c3ccco3)CC2)cc1	none
O=C(COc1ccc(F)cc1)N1CCN(C(=O)COc2ccc(F)cc2)CC1	none
Cc1nc2ccccn2c1-c1csc(NCc2ccccc2)n1	none
Cc1nnc(-c2cccn2CC(=O)NCc2ccc(F)cc2)o1	none
N#CC1=C(N)Oc2n[nH]c(-c3ccccc3)c2C1c1ccc2c(c1[N+](=O)[O-])OCO2 (configuration not stated)	mHTT-CaM PPI inh 51
CC1=NN(C(=O)c2cccc(Cl)c2)C(O)(c2ccc(Cl)cc2)C1 (configuration not stated)	mHTT-CaM PPI inh 54.0
O=C(Nc1ccc2c(c1)OCO2)c1c(Cl)cccc1Cl	none
Cc1cc(C)n(-c2nnc(C)c(=O)[nH]2)n1	mHTT-CaM PPI inh 90
Cc1nn(C(=O)C(C)N2C(=O)c3ccccc3C2=O)c(C)c1Br (configuration not stated)	none
O=[N+]([O-])c1cccc2c1NC(c1ccccc1F)C1CC=CC21 (configuration not stated)	mHTT-CaM PPI inh 75
Cc1ccc(NC(=O)CN(C)S(=O)(=O)c2ccc3[nH]c4c(c3c2)CCCC4)c(C)c1	none
Cc1ccc(N2CC(C(=O)NCc3ccccc3)CC2=O)cc1 (configuration not stated)	none
COc1ccccc1OCCNC(=O)C1CCCN(c2nnc3ccccn23)C1 (configuration not stated)	none
O=C(C1CCCCC1)N1CCC(c2ccncc2)CC1	none
CCC(C)NC(=O)c1cnn2c(C)c(Cc3cccc(Cl)c3)c(C)nc12 (configuration not stated)	mHTT-CaM PPI inh 82.0
CNc1nccc(N2CCC(CC(=O)NCc3ccc(OC)cc3)CC2)n1	none
CC(=O)c1cccc(NC(=O)CN(c2ccccc2F)S(=O)(=O)c2ccccc2)c1	none
Cc1cccc(C2CC(c3ccc(Cl)cc3)Nc3nc(N)nn32)c1 (configuration not stated)	mHTT-CaM PPI inh 56
O=C1C2CC=CCC2C(=O)N1c1ccc(NC2CCCc3ccccc32)c([N+](=O)[O-])c1 (configuration not stated)	none
Cc1c(Cl)cccc1NC(=O)CN(C)S(=O)(=O)c1ccc2[nH]c3c(c2c1)CCCC3	mHTT-CaM PPI inh 52
COc1cccc2ccc(C=C3Oc4cc(O)ccc4C3=O)nc12	Pf apPOL block 62
O=[N+]([O-])c1ccc2c(c1)COc1ccccc1O2	none (no result: Pf apPOL block)
CC(C)C(=O)N1N=C(c2ccc([N+](=O)[O-])cc2)CC1(O)C(F)(F)F (configuration not stated)	none
Oc1ccc(/C=C/c2nc(-c3ccccc3O)n(-c3ccccc3)n2)c(O)c1	mHTT-CaM PPI inh 96.0
CCOc1ccc(S(=O)(=O)N=C2C=C(Nc3ccc(O)cc3)C(=O)c3ccccc32)cc1	mHTT-CaM PPI inh 94.0
CCc1ccc(C2(O)CC(C(F)(F)F)=NN2C(=O)c2ccc([N+](=O)[O-])cc2)cc1 (configuration not stated)	mHTT-CaM PPI inh 81
Nc1ccc2oc(-c3ccccc3Cl)cc(=O)c2c1O	none
Cc1cc(C)c2nc(C)cc(NC(=O)c3ccccn3)c2c1	none
O=C(OCc1ccc(Cl)cc1Cl)c1ccccc1Cl	none (no result: mHTT-CaM PPI inh)
Cc1nc2c(C(=O)NC(C)C)cnn2c(C)c1Cc1cccc(Cl)c1	mHTT-CaM PPI inh 70
Cc1ccc(CN2CCCn3nc(C(=O)NC4CCS(=O)(=O)C4)cc3C2=O)cc1 (configuration not stated)	none
COc1ccc(Nc2ncc3c(n2)CCN(Cc2ccc4c(c2)OCCO4)C3)cc1	mHTT-CaM PPI inh 61
Cc1cccn2c(=O)c3cc(C(=O)NC4CCCCC4)c(=N)n(Cc4ccco4)c3nc12	none
O=C(c1cccs1)N1CCN(c2cc(N3CCCCC3)c(F)cc2[N+](=O)[O-])CC1	mHTT-CaM PPI inh 51.0
C1=C(c2ccc3c(c2)c2c4n3CCNC4CCC2)CCC1 (configuration not stated)	mHTT-CaM PPI inh 55.0
Cc1ccccc1NC1=C(N)C(=O)c2ccccc2C1=O	mHTT-CaM PPI inh 58.9
CCC(=O)N1CCCC(COc2cccc(C(=O)NC3CC3)c2)C1 (configuration not stated)	none
CCC(=O)NCc1nc2c(n1CC)CN(S(=O)(=O)c1ccc(C)cc1C)CC2	none
O=C1/C(=C/c2ccco2)CC2CC1C/C(=C\c1ccco1)C2=O	none
Cn1c2ccc(Br)cc2c2nnc(SCN3C(=O)c4ccccc4C3=O)nc21	none
CCCNC(=O)c1cc(C)nc2ccc(Cl)cc12	none

Assay outcomes: PubChem, University of Kansas High Throughput Screening Laboratory
